Screen size: about 5,500 compounds; about 2,000 (36%) were called active. Another 18% or so got no clear call; they are omitted. Cut-off read from the data, not from the text of the source: active = normalized growth mostly below about 0.91 (no sharp cut-off); inconclusive = no clear call, values can overlap the other calls; inactive = mostly above about 0.92. The list shows a part of the results.
Experiment: chemical genetic growth profiling, strain panel (AID 1159580);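 note: tested at 20 µM; growth read once vehicle control cultures reached saturation at 30 °C; 1 = growth at the plate median or of vehicle wells; lower values mean less growth of the strain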
Conditions: S. cerevisiae deletion strains, growth OD

Measured: normalized growth

Oc1ccc2c3c1O[C@H]1c4[nH]c5c(c4C[C@@]4(O)[C@@H](C2)N(CC2CC2)CC[C@]314)C[C@@]1(O)[C@H]2Cc3ccc(O)c4c3[C@@]1(CCN2CC1CC1)[C@H]5O4
inactive: locus YAL013W, strain DEP1, stronger effect = lower value 0.969 | locus YAL040C, strain CLN3, stronger effect = lower value 1 | locus YCL061C, strain MRC1 (second series), stronger effect = lower value 0.962 | locus YDR363W, strain ESC2, stronger effect = lower value 1.02 | locus YER002W, strain NOP16, stronger effect = lower value 0.996 | locus YGR078C, strain PAC10, stronger effect = lower value 0.986 | locus YMR263W, strain SAP30, stronger effect = lower value 0.982 | locus YMR307W, strain GAS1, stronger effect = lower value 1.03 | locus YNL175C, strain NOP13, stronger effect = lower value 1 | locus YNL197C, strain WHI3, stronger effect = lower value 0.978 | locus YNL224C, strain SQS1, stronger effect = lower value 1 | locus YNL322C, strain KRE1, stronger effect = lower value 0.958 | locus YOR083W, strain WHI5 (second series), stronger effect = lower value 1.01 | locus YPL241C, strain CIN2, stronger effect = lower value 0.968
